Test results published in PubChem BioAssay (NCATS).
Inconclusive results are not listed. Calls of active or inactive are those of the source. Unless noted, calls come from the whole dose curve; as a rule, active = well fitted curve in the direction sought with a large enough effect; inconclusive = small, poorly fitted or top-dose-only effect, or another doubt; inactive = no such curve, though single readings can be large; an effect the other way counts as inactive or inconclusive.

Experiments:
[1] = molecular target: Lysosomal acid glucosylceramidase (Homo sapiens) (UniProt P04062); assay: Glucocerebrosidase-p2 (AID 348; in the data active = potency below about 10 µM; note: potency is the fitted concentration of half-maximal effect); conditions: purified GBA, blue fluorogenic substrate, 40 min
Procedure, shortened: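 Normal human glucocerebrosidase (0.2 nM) with blue fluorogenic substrate (80 uM final) in citrate/phosphate pH 5.9 with 10mM sodium taurocholate, 0.01% tween-20; 40 min RT, NaOH/glycine stop; fluorescence Ex 365/Em 440; AC50 from a titration from 0.6 nM upwards.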

[2] = AP1 Signaling Pathway (AID 357; active = well fitted curve in either direction with a large enough effect, not every such curve was filed as active;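 note: ME-180 reporter cells stimulated with EGF at its EC50 level; % is set by controls: 0 for no effect and ±100 for the full control effect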); conditions: ME-180 AP-1-bla reporter, EGF-induced, beta-lactamase ratio, 5 h; at 7.69 µM (top of the series) unless noted
Procedure, shortened: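 Cells are seeded overnight, exposed to compound titrations and an EC50 level of EGF for 5 hours at 37 °C, then loaded with CCF4 dye for 2.5 hours. Beta-lactamase activity under the AP-1 element is read as a blue/green ratio.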

[3] = Stat Signaling Pathway (AID 446; active = well fitted curve in either direction with a large enough effect, not every such curve was filed as active;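 note: ME-180 cervical cancer cells given 40 pM IL-6 alongside compound; SIE-controlled beta-lactamase reporter measured as 460/530 nm FRET emission ratio; % is set by controls: 0 for no effect and ±100 for the full control effect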); conditions: ME-180 (cervical carcinoma) SIE beta-lactamase reporter, IL-6 stimulated, 5 h; at 7.69 µM (top of the series) unless noted
Procedure, shortened: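 Normalization used AC90 stimulation (300 pM IL-6) and AC90 inhibition (125 nM pan-JAK inhibitor at 40 pM IL-6). The underlying signal is SIE-driven beta-lactamase in ME-180 cells after 5 h IL-6 exposure with compound.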

[4] = molecular target: 3',5'-cyclic-AMP phosphodiesterase 4B (Homo sapiens) (UniProt Q07343); assay: qHTS Assay for Inhibitors of PDE-IV (AID 607; active = well fitted activation curve with a large enough effect in the main read-out, with a control signal flat, not every such curve was filed as active; note: % of control where 0% means no effect); conditions: HEK293 ACTOne CNG channel cells, membrane potential fluorescence; series mostly up to 22.9 µM
Procedure, shortened: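 HEK293 ACTOne cells with CNG channel (1000/well), endogenous PDE4; membrane potential dye, compounds up to 22.9 uM final. Fluorescence Ex 535/Em 590; RO 20-1724 (100 uM final) as reference.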

[5] = molecular target: ATP-dependent 6-phosphofructokinase (Trypanosoma brucei brucei) (UniProt O15648); assay: qHTS Assay to Find Inhibitors of T. brucei phosphofructokinase: hit validation (AID 492961);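 note: luminescence reports ADP formed as PFK phosphorylates fructose-6-phosphate with ATP; % is set by controls: 0 for no effect and ±100 for the full control effect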; conditions: T. brucei PFK, ADP-Glo luminescence; series mostly up to 51.4 µM
Procedure, shortened: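 ADP-Glo luminescence read-out of ADP formed by 1.25 nM PFK from 0.1 mM ATP and 0.5 mM F6P (TEA pH 8.0, 45 min, RT). Compounds titrated; activity normalized to no-enzyme and full-enzyme controls.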

[6] = molecular target: Luciferin 4-monooxygenase (Photinus pyralis) (UniProt P08659); assay: Biochemical firefly luciferase enzyme assay for NPC (AID 624030);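 note: purified P. pyralis luciferase at 10 nM with luciferin and ATP substrate; 0% = DMSO and -100% = full luciferase inhibition by PTC124 control; nearly all actives have a fitted effect of over 70% in size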; conditions: purified P. pyralis luciferase, luminescence, 5 min; series mostly up to 58.6 µM
Procedure, shortened: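 Direct inhibition of firefly luciferase enzyme (10 nM final, 50 mM Tris Acetate) assessed by luminescence within 5 minutes. Percent activity scaled between DMSO and PTC124 positive control, with concentration-effect curves classified by fit quality and response.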

[7] = S16 Schwann cell viability assay (CellTiter-Glo assay) (AID 624031); conditions: S16 rat Schwann cells viability, 24 h; series mostly up to 57.5 µM;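 note: native untransfected S16 rat Schwann cells; cellular ATP luminescence as a viability measure; plate controls were DMSO-treated cells for no effect and cell-free wells for full effect; nearly all actives have a fitted effect of over 70% in size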
Procedure, shortened: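 Following overnight culture in 10% FBS DMEM, parental S16 rat Schwann cells are dosed for 24 h at 37 °C. Viability is read as CellTiter-Glo luminescence and expressed as % activity relative to DMSO (0%) and no-cell wells.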

[8] = S16 Schwann cell PMP22 intronic element firefly luciferase assay (AID 624032); conditions: S16 rat Schwann cells, PMP22 element FLuc, 24 h; series mostly up to 57.5 µM;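 note: plate controls were DMSO for no effect and PTC124 positive control mean for full effect; nearly all actives have a fitted effect of over 30% in size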
Procedure, shortened: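 Luciferase reporter of PMP22 intronic-element expression in stably transfected S16 rat Schwann cells, read by ONE-Glo luminescence after 24 h compound exposure at 37 C. Activity scaled between DMSO (0%) and positive-control PTC124; concentration-effect curves quality-classified.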

[9] = S16 Schwann cell PMP22 intronic element beta-lactamase assay (AID 624044; calls by dose curve;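 note: 0% = DMSO and -100% = potassium clavulanate positive control; nearly all actives have a fitted effect of over 15% in size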); conditions: S16 rat Schwann cells, PMP22 element beta-lactamase FRET, 24 h; series mostly up to 38.3 µM
Procedure, shortened: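 Beta-lactamase reporter under a PMP22 intronic regulatory element in stable S16 rat Schwann cells; 24 h compound exposure. 460 nm blue signal normalized between DMSO (0%) and potassium clavulanate, with 535 nm FRET tracking viability; curves classed by r2 and response.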

[10] = qHTS profiling for inhibitors of Plasmodium falciparum proliferation (AID 504749);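 note: 0% = DMSO vehicle and full inhibition = artemisinin control; nearly all actives have a fitted effect of over 60% in size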; conditions: P. falciparum in erythrocytes, SYBR Green DNA, 72 h, at 28.7 µM (top of the series)
Procedure, shortened: (§1)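 SYBR Green fluorescence of parasite DNA, read after lysis and overnight dark incubation, measured growth over 72 h in erythrocyte culture at 0.3% parasitemia and 2.5% hematocrit. Data normalised to DMSO and 0.29 uM artemisinin, with plate-drift correction.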

[11] = test system: 3D7; assay: as above; conditions: P. falciparum in erythrocytes, SYBR Green DNA, 72 h; series mostly up to 28.7 µM
Procedure, shortened: as §1

[12] = test system: 7G8; assay: as above; conditions: P. falciparum in erythrocytes, SYBR Green DNA, 72 h; series mostly up to 28.7 µM
Procedure, shortened: as §1

[13] = test system: AA1029; assay: as above; conditions: P. falciparum in erythrocytes, SYBR Green DNA, 72 h; series mostly up to 28.7 µM
Procedure, shortened: as §1

[14] = test system: AS120; assay: as above; conditions: P. falciparum in erythrocytes, SYBR Green DNA, 72 h; series mostly up to 28.7 µM
Procedure, shortened: as §1

[15] = test system: ATS189; assay: as above; conditions: P. falciparum in erythrocytes, SYBR Green DNA, 72 h; series mostly up to 28.7 µM
Procedure, shortened: as §1

[16] = test system: ATS95; assay: as above; conditions: P. falciparum in erythrocytes, SYBR Green DNA, 72 h; series mostly up to 28.7 µM
Procedure, shortened: as §1

[17] = test system: C2A; assay: as above; conditions: P. falciparum in erythrocytes, SYBR Green DNA, 72 h; series mostly up to 28.7 µM
Procedure, shortened: as §1

[18] = test system: CP185; assay: as above; conditions: P. falciparum in erythrocytes, SYBR Green DNA, 72 h; series mostly up to 28.7 µM
Procedure, shortened: as §1

[19] = test system: CP191; assay: as above; conditions: P. falciparum in erythrocytes, SYBR Green DNA, 72 h; series mostly up to 28.7 µM
Procedure, shortened: as §1

[20] = test system: CP192; assay: as above; conditions: P. falciparum in erythrocytes, SYBR Green DNA, 72 h; series mostly up to 28.7 µM
Procedure, shortened: as §1

[21] = test system: CP194; assay: as above; conditions: P. falciparum in erythrocytes, SYBR Green DNA, 72 h; series mostly up to 28.7 µM
Procedure, shortened: as §1

[22] = test system: CP201; assay: as above; conditions: P. falciparum in erythrocytes, SYBR Green DNA, 72 h; series mostly up to 28.7 µM
Procedure, shortened: as §1

[23] = test system: CP203; assay: as above; conditions: P. falciparum in erythrocytes, SYBR Green DNA, 72 h; series mostly up to 28.7 µM
Procedure, shortened: as §1

[24] = test system: CP211; assay: as above; conditions: P. falciparum in erythrocytes, SYBR Green DNA, 72 h; series mostly up to 28.7 µM
Procedure, shortened: as §1

[25] = test system: CP215; assay: as above; conditions: P. falciparum in erythrocytes, SYBR Green DNA, 72 h; series mostly up to 28.7 µM
Procedure, shortened: as §1

[26] = test system: CP217; assay: as above; conditions: P. falciparum in erythrocytes, SYBR Green DNA, 72 h; series mostly up to 28.7 µM
Procedure, shortened: as §1

[27] = test system: CP237; assay: as above; conditions: P. falciparum in erythrocytes, SYBR Green DNA, 72 h; series mostly up to 28.7 µM
Procedure, shortened: as §1

[28] = test system: CP238; assay: as above; conditions: P. falciparum in erythrocytes, SYBR Green DNA, 72 h; series mostly up to 28.7 µM
Procedure, shortened: as §1

[29] = test system: CP247; assay: as above; conditions: P. falciparum in erythrocytes, SYBR Green DNA, 72 h; series mostly up to 28.7 µM
Procedure, shortened: as §1

[30] = test system: CP250; assay: as above; conditions: P. falciparum in erythrocytes, SYBR Green DNA, 72 h; series mostly up to 28.7 µM
Procedure, shortened: as §1

[31] = test system: CP252; assay: as above; conditions: P. falciparum in erythrocytes, SYBR Green DNA, 72 h; series mostly up to 28.7 µM
Procedure, shortened: as §1

[32] = test system: CP256; assay: as above; conditions: P. falciparum in erythrocytes, SYBR Green DNA, 72 h; series mostly up to 28.7 µM
Procedure, shortened: as §1

[33] = test system: CP260; assay: as above; conditions: P. falciparum in erythrocytes, SYBR Green DNA, 72 h; series mostly up to 28.7 µM
Procedure, shortened: as §1

Sequence of Luciferin 4-monooxygenase (Photinus pyralis) (P08659 whole entry, looked up): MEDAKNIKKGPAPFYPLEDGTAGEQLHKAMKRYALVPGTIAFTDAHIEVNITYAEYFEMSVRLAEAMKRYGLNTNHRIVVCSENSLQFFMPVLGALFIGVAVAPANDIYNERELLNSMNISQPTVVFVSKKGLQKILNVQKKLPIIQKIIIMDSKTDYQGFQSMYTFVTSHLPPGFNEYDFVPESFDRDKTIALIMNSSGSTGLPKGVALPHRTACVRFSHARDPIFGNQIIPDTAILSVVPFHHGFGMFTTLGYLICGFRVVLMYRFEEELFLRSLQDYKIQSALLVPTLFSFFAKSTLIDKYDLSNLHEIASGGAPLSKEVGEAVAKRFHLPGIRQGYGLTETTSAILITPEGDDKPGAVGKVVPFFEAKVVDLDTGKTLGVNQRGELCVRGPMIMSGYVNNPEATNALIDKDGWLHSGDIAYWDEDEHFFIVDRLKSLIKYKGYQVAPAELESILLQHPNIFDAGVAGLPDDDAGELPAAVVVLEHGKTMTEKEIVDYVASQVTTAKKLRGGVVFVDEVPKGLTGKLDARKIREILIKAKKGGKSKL
Sequence of ATP-dependent 6-phosphofructokinase (Trypanosoma brucei brucei) (O15648 whole entry, looked up): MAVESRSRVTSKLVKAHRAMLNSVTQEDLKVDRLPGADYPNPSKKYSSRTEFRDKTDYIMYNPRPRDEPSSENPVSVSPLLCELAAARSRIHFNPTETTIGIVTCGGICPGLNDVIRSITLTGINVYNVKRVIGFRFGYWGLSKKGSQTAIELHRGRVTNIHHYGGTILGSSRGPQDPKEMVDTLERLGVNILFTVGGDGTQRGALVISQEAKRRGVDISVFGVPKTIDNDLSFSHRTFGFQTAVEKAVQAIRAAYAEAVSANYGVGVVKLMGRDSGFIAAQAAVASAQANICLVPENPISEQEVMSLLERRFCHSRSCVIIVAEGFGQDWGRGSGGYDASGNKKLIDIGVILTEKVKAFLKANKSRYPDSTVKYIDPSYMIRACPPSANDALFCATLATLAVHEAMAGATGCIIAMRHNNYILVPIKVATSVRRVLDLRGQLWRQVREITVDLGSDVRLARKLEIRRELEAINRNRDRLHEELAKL
Sequence of Lysosomal acid glucosylceramidase (Homo sapiens) (P04062 whole entry, looked up): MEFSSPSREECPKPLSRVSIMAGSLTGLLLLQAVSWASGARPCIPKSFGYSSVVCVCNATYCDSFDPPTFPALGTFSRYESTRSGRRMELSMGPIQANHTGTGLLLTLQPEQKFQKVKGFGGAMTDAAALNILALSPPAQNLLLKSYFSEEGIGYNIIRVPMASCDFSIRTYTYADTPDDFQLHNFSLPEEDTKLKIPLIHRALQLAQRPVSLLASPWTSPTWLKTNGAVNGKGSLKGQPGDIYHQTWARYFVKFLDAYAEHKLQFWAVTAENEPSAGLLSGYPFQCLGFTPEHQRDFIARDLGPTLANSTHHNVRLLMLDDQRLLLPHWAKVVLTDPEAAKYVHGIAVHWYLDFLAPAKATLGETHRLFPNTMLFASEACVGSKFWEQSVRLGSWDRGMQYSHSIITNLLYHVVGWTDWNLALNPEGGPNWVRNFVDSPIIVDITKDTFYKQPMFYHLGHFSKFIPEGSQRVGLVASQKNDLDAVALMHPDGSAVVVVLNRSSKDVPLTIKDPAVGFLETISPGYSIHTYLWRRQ
Sequence of 3',5'-cyclic-AMP phosphodiesterase 4B (Homo sapiens) (Q07343 whole entry, looked up): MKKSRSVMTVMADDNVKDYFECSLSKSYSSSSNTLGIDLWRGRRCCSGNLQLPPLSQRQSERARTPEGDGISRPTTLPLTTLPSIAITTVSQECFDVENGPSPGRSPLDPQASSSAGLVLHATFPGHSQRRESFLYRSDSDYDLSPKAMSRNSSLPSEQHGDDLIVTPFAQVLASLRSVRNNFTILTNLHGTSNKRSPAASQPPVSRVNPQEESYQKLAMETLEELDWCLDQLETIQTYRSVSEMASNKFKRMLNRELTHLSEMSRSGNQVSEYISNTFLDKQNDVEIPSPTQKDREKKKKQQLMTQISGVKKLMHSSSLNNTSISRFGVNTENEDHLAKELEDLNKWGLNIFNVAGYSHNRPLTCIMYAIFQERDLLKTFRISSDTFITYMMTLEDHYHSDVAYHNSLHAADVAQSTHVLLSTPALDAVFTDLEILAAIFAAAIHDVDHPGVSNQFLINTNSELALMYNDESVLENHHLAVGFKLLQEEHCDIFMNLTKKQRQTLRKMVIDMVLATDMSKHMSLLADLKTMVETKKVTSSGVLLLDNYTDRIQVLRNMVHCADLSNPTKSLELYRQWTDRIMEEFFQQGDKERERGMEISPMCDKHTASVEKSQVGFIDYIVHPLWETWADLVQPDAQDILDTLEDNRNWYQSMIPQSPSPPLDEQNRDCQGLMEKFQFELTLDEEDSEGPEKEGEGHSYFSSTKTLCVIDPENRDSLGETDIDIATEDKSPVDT

CN1[C@@H]2CC(OC(=O)[C@@H](CO)c3ccccc3)C[C@@H]1[C@H]1O[C@H]12 (some centres undefined)
inactive: Potency [1] > 11.4 µM | activity change, negative = inhibition [2] 20.3% | activity, negative = inhibition [3] 6.14% | Potency [4] | outcome [5] | outcome [6] | Potency [7] | Potency [8] | outcome [9] | activity, negative = inhibition ([10]; parasite line A) 11.4% | activity, negative = inhibition ([10]; parasite line B) 4.71% | Potency [11] | Potency [12] | Potency [13] | Potency [14] | Potency [15] | Potency [16] | Potency [17] | Potency [18] | Potency [19] | Potency [20] | Potency [21] | Potency [22] | Potency [23] | Potency [24] | Potency [25] | Potency [26] | Potency [27] | Potency [28] | Potency [29] | Potency [30] | Potency [31] | Potency [32] | Potency [33]
